Compound activity from PubChem.
Shown are actives, neighbours in structure and some others; about 19% of the full set was active somewhere.
TGFb inhibitor = qHTS for Inhibitors of TGF-b | HepG2 CAGA-GFP TGF-b/SMAD3 reporter, GFP fluorescence, 18 h; TGF-beta stimulated, 500 pg/mL final | Potency, µM (doses to about 46.1 µM), without a hit: top-dose activity, negative = inhibition, actives largely listed as inhibitors | 410,000 tested, 1.2% active | AID 588855, 2011; further: potency means the concentration at half of the fitted maximal effect; on the % scale 0 is the no-effect control and ±100 the full control effect; nearly all actives have a fitted effect of over 65% in size
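Inhibition was scored as loss of TGF-beta-induced (500 pg/mL final, 18 hours, 37 degrees C) GFP in HEPG2 cells carrying a CAGA-GFP reporter, in DMEM with 1% FBS. Well GFP was summed per cell; Activity was normalised to unstimulated and stimulated DMSO wells, then concentration-response fitting.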
TDP1 cell noCPT = qHTS for Inhibitors of human tyrosyl-DNA phosphodiesterase 1 (TDP1): qHTS in cells in absence of CPT | DT40 Tdp1-/- hTDP1 cells, no CPT, ATP luminescence, 48 h | 420,000 tested, 15% active | Potency, µM (doses to about 46.2 µM), without a hit: at the highest dose activity change, negative = growth inhibition, hits mostly inhibitors; further: potency means the concentration at half of the fitted maximal effect; on the % scale 0 is the no-effect control and ±100 the full control effect; nearly all actives have a fitted effect of over 55% in size
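Growth of hTDP1-complemented DT40 Tdp1-knockout cells is measured by ATP luminescence after at least 48 hr compound exposure at 37 °C, with DMSO substituting for the 20 nM CPT used in the parallel screen.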
DT40 TDP1 CPT = qHTS for Inhibitors of human tyrosyl-DNA phosphodiesterase 1 (TDP1): qHTS in cells in presence of CPT | chicken DT40 Tdp1-/-;hTDP1 cells + 20 nM CPT, ATP luminescence, 48 h | Potency, µM (doses to about 46.2 µM), for the others: top-dose activity change, negative = growth inhibition, most hits filed as inhibitors | 420,000 tested, 12% active; further: potency means the concentration at half of the fitted maximal effect; on the % scale 0 is the no-effect control and ±100 the full control effect; nearly all actives have a fitted effect of over 55% in size
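Cell growth measured by CellTiter-Glo luminescence after a minimum 48 h, 37 C compound exposure with 20 nM CPT in Tdp1-knockout DT40 cells stably expressing hTDP1, seeded 400/well; qHTS titration format.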
S-ASM inh = Inhibitors of Secretory Acid Sphingomyelinase (S-ASM): qHTS; placental ASM, HMU-PC fluorogenic substrate, 60 min; 340,000 tested, 0.006% active; Sphingomyelin phosphodiesterase (Homo sapiens), P17405; AID 504937, 2011; Potency, µM (series often up to 57.5 µM), without a hit: at the highest dose activity change, negative = inhibition, most hits filed as inhibitors; further: potency means the concentration at half of the fitted maximal effect
Target sequence (P17405 47-631 limits assumed): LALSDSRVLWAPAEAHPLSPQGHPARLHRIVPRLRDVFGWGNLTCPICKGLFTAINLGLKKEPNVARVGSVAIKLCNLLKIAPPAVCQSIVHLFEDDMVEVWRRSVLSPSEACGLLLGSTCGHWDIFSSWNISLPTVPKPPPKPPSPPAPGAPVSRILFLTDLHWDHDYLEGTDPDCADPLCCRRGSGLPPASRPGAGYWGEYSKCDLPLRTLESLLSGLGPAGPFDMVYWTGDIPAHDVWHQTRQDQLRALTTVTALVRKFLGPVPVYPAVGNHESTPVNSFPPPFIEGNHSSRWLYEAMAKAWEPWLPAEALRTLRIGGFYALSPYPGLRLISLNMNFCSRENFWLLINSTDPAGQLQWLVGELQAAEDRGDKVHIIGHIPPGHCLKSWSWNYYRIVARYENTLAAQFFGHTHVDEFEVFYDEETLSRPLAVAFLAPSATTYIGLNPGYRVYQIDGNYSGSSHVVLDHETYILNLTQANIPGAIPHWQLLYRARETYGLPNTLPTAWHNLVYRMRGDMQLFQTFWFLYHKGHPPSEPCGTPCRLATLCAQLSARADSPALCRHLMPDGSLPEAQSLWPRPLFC
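HMU-PC0 cleavage (9 uM final) by human placental ASM, 60 min at 37 °C following 10 min compound exposure at RT; stopped at pH 10, fluorescence Ex 386/Em 447 nm.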
HepG2 tox = qHTS for Inhibitors of TGF-b: Cytotox Counterscreen | HepG2 CAGA-GFP viability, ATP luminescence, 18 h | Potency, µM (titrated, usually from 46.1 µM), inactives show top-dose activity change, negative = cytotoxicity, most hits filed as cytotoxic | 410,000 tested, 0.76% active; further: potency means the concentration at half of the fitted maximal effect
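HepG2 CAGA-GFP cells (1000/well, DMEM with 1% FBS) received compound, then TGF-beta at 500 pg/mL final, and were incubated 18 hours at 37 degrees C. Viability was read by CellTiter-Glo luminescence. Media-only wells were set as complete cell-killing and DMSO as no toxicity.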
IL1B secr inh = qHTS for Inhibitors of Inflammasome Signaling: IL-1-beta AlphaLISA Primary Screen; activity change, % at 57.5 µM; AID 743279, 2014; THP-1 LPS/ATP IL-1B secretion, AlphaLISA, 16 h; active compounds read low; 360,000 tested, 4.7% active; in the data active means activity change below about -50%; inconclusive means mostly about -30% to -49%; further: on the % scale 0 is the no-effect control and ±100 the full control effect
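Secreted IL-1B measured by AlphaLISA bead assay after 16 h compound exposure of THP-1 cells; compounds (final up to 57.5 uM) added 1 h before LPS (250 ng/mL) and ATP (1.25 mM) stimulation; lower signal means less secretion.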
* hit, by the source's call; ? = inconclusive; / = no result given; ! = not active in a repeat. Unless noted, the call rests on the fitted dose curve; in most records, active means well fitted curve in the direction sought with a large enough effect; inconclusive means small, poorly fitted or top-dose-only effect, or another doubt; inactive means no such curve, though single readings can be large; an effect the other way counts as inactive or inconclusive.

SMILES	TGFb inhibitor	TDP1 cell noCPT	DT40 TDP1 CPT	S-ASM inh	HepG2 tox	IL1B secr inh
CC1CCCN(C(=O)C(=O)c2cn(CC(=O)N3CCCCCC3)c3ccccc23)C1 (stereo unspecified)	0%	-26%	?	-3%	-1%	-25
CC(=O)c1c(N2CCN(Cc3ccccc3)CC2)nc(=S)n(Cc2ccccc2)c1C	?	16µM*	16µM*	2%	-7%	6
O=C(Nc1ccc(Br)cc1F)C(NS(=O)(=O)c1cccc2nsnc12)c1ccccc1 (stereo unspecified)	-29%	-8%	-9%	/	-9%	/
COc1cc2c(NC3CCN(C)CC3)nc(N3CCCN(C)CC3)nc2cc1OCCCN1CCCC1	-20%	?	?	/	-2%	/
CCOc1ccc(N=C2SC(C(=O)Nc3ccccc3C#N)C(N)=C2C(=O)Nc2ccc(Cl)cc2)cc1 (stereo unspecified)	?	4%	2%	-3%	-41%	0
COc1ccc(CC(=O)NCc2nn(-c3ccccc3)nc2C)cc1OC	-18%	?	-17%	2%	-34%	31
CCn1c(=O)cc(SCC(=O)Nc2cc(Cl)ccc2OC)c2ccccc21	?	16µM*	?	/	-34%	/
COc1ccc(C(C)(O)c2nc(-c3ccc(F)c(Cl)c3)cs2)cc1 (stereo unspecified)	-16%	?	?	/	-25%	29
CCN(CC)S(=O)(=O)c1cnccc1N1CCN(c2cccc(Cl)c2)CC1	?	16µM*	?	-7%	-6%	-69*
COCCOC(=O)c1[nH]c2c(c1C)C(=O)CC(c1ccc(F)cc1)C2 (stereo unspecified)	5%	5.8µM*	3.3µM*	2%	-3%	62
CCOC1=C2CN(S(=O)(=O)c3ccc(C)cc3)C(c3cccc(Cl)c3)CC2N(S(=O)(=O)c2ccc(Cl)cc2)C(c2ccccc2)C1 (stereo unspecified)	/	?	?	/	/	13
COc1cccc(NC(=O)/C(C#N)=C\c2cn(Cc3ccc(C)cc3)c3ccccc23)c1	?	5.8µM*	10µM*	/	-32%	/
COc1ccc(NC(=O)Cn2c(SCc3cccc(Cl)c3)nc3ccncc32)c(OC)c1OC	?	?	21µM*	/	-27%	/
Cc1ccnc(NC(=O)c2cccc(S(=O)(=O)N3CCCc4ccccc43)c2)c1	-37%	21µM*	21µM*	-1%	-5%	4
O/N=C(\Cn1ccnc1)c1ccccc1	2%	-11%	3%	4%	6%	18
O=C(Nc1cccc(S(=O)(=O)N2CCCC2)c1)c1cccnc1	-30%	0%	-18%	7%	3%	36
CC(=O)N1CCN(c2ccc(NC(=O)c3ccc(Cl)cc3)cc2)CC1	-21%	-18%	5%	9%	-25%	-3
CC(=O)c1ccc(N2CCN(C(=O)c3nn(C)c4c3CS(=O)(=O)c3ccccc3-4)CC2)cc1	3%	?	?	-1%	-6%	-10
Cc1ccc(NC(=O)CN(C)C(=O)Cn2ncc(Cl)c(Cl)c2=O)cc1	?	2.6µM*	3.3µM*	5%	-13%	-105*
COc1cc(C(=O)Nc2ccc(N3CCN(C(=O)c4ccc(C)cc4)CC3)cc2)cc(OC)c1OC	1%	15µM*	21µM*	-3%	-5%	-26
CCOc1ccc2nc(N(CCN(C)C)C(=O)c3cc4ccccc4cc3OC)sc2c1	?	?	?	-3%	-18%	?
CC1(C)C=Cc2cc(-c3coc4cc(O)cc(O)c4c3=O)cc(O)c2O1	-19%	?	?	-3%	-35%	4
O=C(NNc1cccc(Cl)n1)c1ccc(Cl)cc1Cl	-20%	2%	0%	-1%	-1%	-1
CC(=O)N(C(C)=O)c1ncnc2c1c(-c1ccc(Cl)cc1)nn2C(C)(C)C	?	18µM*	?	2%	-36%	-83*
COc1cc(-c2noc(C)c2C#Cc2ccsc2)cc(OC)c1OC	11µM*	0.92µM*	0.71µM*!	-29%	-20%	72
SMILES	TGFb inhibitor	TDP1 cell noCPT	DT40 TDP1 CPT	S-ASM inh	HepG2 tox	IL1B secr inh
CCOc1ccccc1N1CCN(C(=O)C2c3ccccc3Oc3ccccc32)CC1	?	23µM*	23µM*	-6%	3%	-9
OC(CNC1CCCC1)COCCOc1ccc(Br)cc1 (stereo unspecified)	19%	?	?	-2%	0%	-66*
Nc1c(Cl)cc(C2=NCCn3nc4ccccc4c32)cc1Cl	3%	?	23µM*	0%	-3%	-15
COc1ccc(O)c(CN2CCC3(CCC(CNC(=O)c4ccccc4)O3)CC2)c1 (stereo unspecified)	/	?	3%	/	/	/
COc1ccc(-n2ncc3c2ncn2nc(-c4ccc(Cl)cc4Cl)nc32)cc1	/	-12%	13%	/	9%	/
CC(=O)Oc1c(/C=C(\C#N)C(N)=O)[nH]c2ccccc12	?	?	16µM*	1%	-121%	13
CCOc1ccc(-c2nc(CSCC(=O)NC3CCCc4ccccc43)c(C)o2)cc1 (stereo unspecified)	7%	?	18µM*	-19%	-14%	-77*
Cc1ccc(-n2nnnc2SCC(=O)Nc2ncc(Cc3ccccc3Cl)s2)cc1	11%	-24%	14%	-2%	22%	-1
COc1ccc2cc1Oc1cc3c(cc1OC)CC[N+](C)(C)[C@H]3Cc1ccc(cc1)Oc1c(OC)c(OC)cc3c1[C@@H](C2)[N+](C)(C)CC3	/	?	17%	/	/	/
C=CCNC(=O)c1onc(CSc2ccncc2)c1C(=O)NCC=C	2%	-13%	-6%	4%	-4%	-4
O=C(NC(c1ccc(Cl)cc1)c1ccsc1)C1CCN(Cc2cccc(C(F)(F)F)c2)CC1 (stereo unspecified)	0%	4.1µM*	4.1µM*	/	-38%	-70*
CC1(C(=O)N/N=C/c2ccccc2)CC1(Cl)Cl (stereo unspecified)	-15%	-16%	-4%	-1%	-19%	8
O=C(NC1CC1)C1=C[C@@H](c2csc3ccccc23)C[C@@H](OCCCCO)O1	?	-20%	-19%	7%	-19%	-1
Cc1oc(-c2cccc(Cl)c2)nc1CN1CCC(C(=O)NC(C)C)CC1	10%	-8%	-16%	/	3%	/
CCOc1ccc2nc(N(CCCN(C)C)C(=O)c3ccc(S(=O)(=O)N4CCc5ccccc5C4)cc3)sc2c1	-21%	?	?	-12%	-40%	-14
CCn1cc(C(=O)NCCc2ccc(OC)cc2)c(=O)c2ccc(C)nc21	-4%	23µM*	?	-21%	-4%	7
